The results in this text go back to ChEMBL document CHEMBL3988442, “University of Dundee, Small-Polar-MMV Screening Library” (2021).

The whole screen tested about 48,000 compounds, of which about 13,000 (27%) showed an effect of 50% or more. Some of the results follow.

The subject of this experiment is Wolbachia pipientis. Kind of experiment: Anti-Wolbachia Cell-Based Screen. The format is functional. Also on record: scale not given: in the data most compounds retested in dose-response had high values. The following applies: 5 µM.
In the case of `CCNC(=O)N1C[C@@H]2OCC(=O)N(C(C)C)[C@@H]2C1`, the “Percent Effect” value is on record as -6.666%.
As for `COc1ncnc(N(C)C)c1NC(=O)c1cscc1C`, the figure is -1.164%; as for `CN1CCC(N(C)C(=O)CSc2ccc(F)c(F)c2)C1=O` (stereo not drawn), -7.197%.
For `CCC1=N[C@@]2(CC[C@@H]3CN(C(=O)NCc4ccccc4)C[C@@H]32)C(=O)N1C` the value was -13.65%.
For `CC(Cn1cccn1)NS(=O)(=O)Cc1ccc(F)cc1` (stereo not drawn) the value was 0.5755%; for `Cc1cccc(C(C(=O)NC(C)(C)CN2CCOCC2)N(C)C)c1` (stereo not drawn), 112.8%.
`CC(=O)N1CCc2c(nc(-c3ccncc3)nc2N(C)CC(O)CO)C1` (stereo not drawn): the “Percent Effect” value stood at 4.037%.
For `CCOc1ccccc1C(CC(=O)Nc1ccc(C)cn1)NC(C)=O` (stereo not drawn) the value was -11.24%.
As for `Cc1n[nH]c(C2CN(CCCOc3ccc(F)cc3)CCO2)n1` (stereo not drawn), the figure is -9.596%.
`COc1cc2c(cc1-c1nc3c(cnn3C(C)C3CC3)[nH]1)OCO2` (stereo not drawn): the “Percent Effect” value is -2.531%.
Turning to `Cc1noc(C)c1C(=O)N(C)Cc1nc(-c2ccccn2)no1`, the “Percent Effect” value is listed as -7.046%.
As for `CN(C)c1ccc(-c2noc([C@@H]3CCCN3)n2)cn1`, the figure is 4.635%; as for `CC(C)NC(=O)CCC(=O)N1CCC(c2noc3cc(F)ccc23)CC1`, 90.62%; as for `O=C(Nc1cccc2c1CCCC2)c1cccnc1N1CCCNCC1`, 136.8%.
Turning to `CCSCc1ccc(C(=O)N2CCCN(CC)CC2)cc1`, the “Percent Effect” value is recorded as 93.96%.
For `CN(C)Cc1cn(CC2CCCN(c3nccc4occc34)C2)nn1` (stereo not drawn) the value was -7.203%; for `c1cnc(N2CCCC(c3csc(Nc4cnccn4)n3)C2)nc1` (stereo not drawn), 106%; for `CC[C@H]1COCCN1C(=O)c1ccc(OC)c(N2CCOCC2)c1`, 7.42%.
For `COc1ccnc(N2CCN(C(=O)CCc3cnn(C)c3)CC2)n1` the value was 36.6%; for `O=C(NCCn1cnc(C2CCCC2)cc1=O)NCc1cccs1`, 5.486%.
As for `Cc1cnn(C2CCCN(C(=O)c3cn4cccnc4n3)C2)c1` (stereo not drawn), the figure is -8.081%; as for `COc1cc(CCC(=O)NCC2CCCN2C)ccc1OCC(F)(F)F` (stereo not drawn), -0.8695%.
Turning to `CCC(=O)N1CCC2(CC1)CC(NC(=O)N(C)C)c1cc(C)ccc12` (stereo not drawn), the “Percent Effect” value was found to be 98.52%.
For `CC(=O)N1CCOC(c2c(C(=O)NC(C)(C)C)sc3ccccc23)C1` (stereo not drawn) the value was 161.4%.
For `CC(C(=O)N1CCCCC1)n1nc(-c2cccs2)cc(N)c1=O` (stereo not drawn) the value was 96.7%.
As for `CCOCCn1nc(C)cc1C(=O)N1CCN(C(C)C)C(CC)C1` (stereo not drawn), the figure is 12.32%; as for `CC(C)CCN(C)Cn1ncc2cn(-c3ccccc3)nc2c1=O`, 5.11%.
With `CCN(Cc1nc(COC)no1)C(=O)CCNC(=O)c1ccccc1F`, the “Percent Effect” value was -2.73%.
As for `CC(=O)N1CCc2c(nc(N(C)C)nc2NCCc2cccs2)C1`, the figure is 30.52%.
As for `CCCN(C1CCc2ccccc2C1)S(C)(=O)=O` (stereo not drawn), the figure is -12.4%; as for `O=C(Cc1csc(-c2cccc(Cl)c2)n1)NCc1cccc(C(=O)O)c1`, 106.6%.
For `CCOc1ccc(NC2CCN(C)C2=O)cn1` (stereo not drawn) the value was -24.45%; for `COCCCN(C)C(=O)Cn1cccc(OC)c1=O`, -68.57%; for `CC(C)n1ccnc1C1CCCN(c2ncccc2C(N)=O)C1` (stereo not drawn), 2.955%.
Consider `COC(=O)CCCNC(=O)Nc1ccccc1OC`, for which the “Percent Effect” value was determined as -0.6444%.
For `O=C(Cn1cccn1)NCC1CCCN(Cc2ccccc2)C1` (stereo not drawn) the value was 8.029%; for `CC(=O)N1CCS(=O)(=O)[C@@H]2CCN(CC(C)C)CC[C@@H]21.O=C(O)C(F)(F)F`, -6.859%.
Consider `Cc1[nH]c2c(F)cccc2c1CC(=O)NCCCNc1cccnc1`, for which the “Percent Effect” value is 12%.
For `Cc1nc(CN2CCCC2c2[nH]ncc2C(=O)N(C)C)cs1` (stereo not drawn) the value was 135.6%; for `Fc1ccc(CN2CCCC3(CCN(Cc4ncc[nH]4)C3)C2)cc1F` (stereo not drawn), 2.586%; for `CSc1ccc(CN(C(=O)c2cc(C)[nH]c(=O)c2)C2CC2)cc1`, 12.75%.
As for `Cc1oncc1NS(=O)(=O)c1c[nH]c2ncccc12`, the figure is -22.29%; as for `O=C(C1CCOC1)N1Cc2ccccc2OC2(CCOCC2)C1` (stereo not drawn), 110.4%.
For `CC(C)N(C)Cc1cc(=O)n2c(n1)CN(S(=O)(=O)C1CC1)CCC2.O=C(O)C(F)(F)F` the value was 109.3%.
Consider `CCN(CC)CC1CCN(Cc2ccn(C)c(=O)c2)CC1`, for which the “Percent Effect” value worked out at 118.1%.
For the molecule `Cc1ccc(S(=O)(=O)N2C[C@@H]3C[C@@H](NC(=O)C(C)(C)C)[C@@H]3C2)cc1`, the “Percent Effect” value worked out at -7.611%.
For `O=C(NCCCOC1CCOC1)NC(C1CC1)C1CC1` (stereo not drawn) the value was -5.056%; for `CC(Oc1ccccc1C(F)(F)F)C(=O)NCCCC(N)=O` (stereo not drawn), -9.185%.
For `CC(=O)N1CCOC(c2c(C(=O)O)sc3ccccc23)C1` (stereo not drawn) the value was 123%.
Regarding `CCCN(CCOC)c1nc(C)nc2sccc12`, the “Percent Effect” value is -21.15%.
As for `c1ccc(OCCSC2=NCCN2)cc1`, the “Percent Effect” value is -0.348%.
For `Cc1ccc(C(=O)N2CC[C@H](Oc3cccnc3C)[C@@H](O)CC2)s1` the value was 123.3%.
As to `c1cc(-c2cnc(NC3CC3)nc2[C@H]2CCCO2)ccn1`, the “Percent Effect” value came to 171.5%.
As for `CN1CCCC2(CCN(c3cc(C(F)(F)F)nc(N(C)C)n3)C2)C1=O` (stereo not drawn), the figure is 7.307%.
Consider `Cc1cc2n(n1)CC(CNCc1cnn(-c3ccccc3)c1)CN2` (stereo not drawn), for which the “Percent Effect” value is given as -14.73%.
Regarding `COc1ccc(Cl)cc1CNC(=O)CN1CCC2(CCOC2)C1` (stereo not drawn), the “Percent Effect” value is given as 5.478%.
As for `COC(=O)c1cccc(S(=O)(=O)N2CSCC2C(=O)N(C)C2CC2)c1` (stereo not drawn), the figure is -20.06%; as for `Cc1nc(C2CCCN2CC(=O)Nc2c(C)nn(C)c2C)no1` (stereo not drawn), -17.15%.
Turning to `CCOCCC(=O)N1CCCN(c2ccccc2C)CC1`, the “Percent Effect” value is recorded as 0.9002%.
For `CCc1nc(CCNc2ncccc2C#N)sc1C` the value was -8.813%.
For `O=C(O)C(F)(F)F.O=C1N(CC2CCCC2)CCC12CCN(c1ncc(F)cn1)CC2` the value was 111.9%; for `CCc1nc(CN(C)C(=O)NC(C)c2cccc(NC(C)=O)c2)cs1` (stereo not drawn), 4.996%.
For `CCn1ncnc1C(C)NC(=O)COc1ccc(Cl)cc1Cl` (stereo not drawn) the value was -23.74%.
On to `Cc1occc(=O)c1OCc1noc(C(=O)NCC2CC2)n1`, for which the “Percent Effect” value worked out at 118%.
As for `CCN1CCC2(CC1)CN(C(=O)c1cccnc1)c1ccc(Cl)cc12.O=C(O)C(F)(F)F.O=C(O)C(F)(F)F`, the figure is 116.9%.
For `CC(C)Nc1nc2c(c(NC3CC3)n1)CN(C(=O)Cc1ccsc1)CC2` the value was -13.92%.
For `CCN(Cc1cc(F)c(OC)c(Cl)c1)Cc1noc(CC(C)C)n1` the value was -0.0931%; for `Cc1nsc(NC(=O)NC2(CN3CCOCC3)CCCC2)n1`, -3.665%.
